From the supplement of paper PMC8728848 come the findings set out here.

The full list was thinned out, with the strongest signals kept by preference.

Experiment in all cases: glycan array binding signal (z-score within array); higher = stronger binding
Settings in all cases: glycan notation: IUPAC condensed, linker removed

Assay [1] deals with Glc(b1-6)Glc. The method in brief: (§1)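 From the Consortium for Functional Glycomics database, 3228 arrays were curated, keeping only those whose protein sequence was available. Binding is given as a within-array Z-score averaged across arrays sharing a protein sequence and across linkers. Negative Z-scores can be read as non-binding.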
Assay [2] concerns the target GlcA(b1-3)Gal. Summed up:
as §1

Assay [3] has as its target GlcNAc(b1-3)[GlcNAc(b1-4)][GlcNAc(b1-6)]GlcNAc. The method in brief:
as §1

Assay [4] concerns the target GlcNAc6S(b1-3)Gal(b1-4)GlcNAc. Summed up: as §1
The target of assay [5] is Man(a1-3)[Man(a1-6)]Man(a1-6)[Man(a1-2)Man(a1-3)]Man(b1-4)GlcNAc(b1-4)GlcNAc. The method in brief: as §1
Assay [6] has as its target Man(a1-3)[Man(a1-6)]Man(a1-6)[Man(a1-3)]Man. The method in brief: as §1
Assay [7] deals with Man(a1-3)[Man(a1-6)]Man(a1-6)[Man(a1-3)]Man(b1-4)GlcNAc(b1-4)GlcNAc. Summed up: as §1
The target in assay [8] is Neu5Ac(a2-3)Gal(b1-3)GlcNAc6S. Summed up: as §1
In assay [9] the target is Neu5Ac(a2-3)Gal(b1-4)GlcNAc(b1-2)Man(a1-3)[GlcNAc(b1-2)Man(b1-4)GlcNAc(b1-2)Man(a1-6)]Man(b1-4)GlcNAc(b1-4)GlcNAc. Summed up: as §1
Assay [10] deals with Neu5Ac(a2-3)Gal(b1-4)GlcNAc(b1-2)Man(a1-3)[Neu5Ac(a2-6)Gal(b1-4)GlcNAc(b1-2)Man(a1-6)]Man(b1-4)GlcNAc(b1-4)GlcNAc. The method in brief:
as §1

The target of assay [11] is Neu5Ac(a2-3)Gal(b1-4)GlcNAc(b1-3)Gal(b1-4)GlcNAc. Summed up: as §1
For assay [12], the target named is Neu5Ac(a2-3)Gal(b1-4)[Fuc(a1-3)]GlcNAc(b1-3)Gal. Summed up:
as §1

Assay [13] deals with Neu5Ac(a2-3)Gal(b1-4)[Fuc(a1-3)]GlcNAc6S. Summed up:
as §1

In assay [14] the target is Neu5Ac(a2-3)GalNAc. Summed up: as §1
Assay [15] concerns the target Neu5Ac(a2-6)Gal(b1-4)GlcNAc(b1-2)Man(a1-3)[Gal(b1-4)GlcNAc(b1-2)Man(a1-6)]Man(b1-4)GlcNAc(b1-4)GlcNAc. Summed up: as §1
The target of assay [16] is Neu5Ac(a2-8)Neu5Ac(a2-8)Neu5Ac(a2-3)[GalNAc(b1-4)]Gal(b1-4)Glc. The method in brief: as §1
Assay [17] has as its target Neu5Gc(a2-3)Gal(b1-3)[Fuc(a1-4)]GlcNAc. Summed up:
as §1

The target of assay [18] is Neu5Gc(b2-6)Gal(b1-4)GlcNAc. Summed up:
as §1

The target in assay [19] is Fuc(a1-2)Gal(b1-3)GalNAc. Summed up: as §1
Assay [20] concerns the target Fuc(a1-2)Gal(b1-4)Glc6S. Summed up:
as §1

Assay [21] concerns the target Fuc(a1-2)Gal(b1-4)GlcNAc(b1-3)GalNAc. The method in brief: as §1
The target in assay [22] is Fuc(a1-2)Gal(b1-4)[Fuc(a1-3)]GlcNAc(b1-2)[Fuc(a1-2)Gal(b1-4)[Fuc(a1-3)]GlcNAc(b1-4)]Man(a1-3)[Fuc(a1-2)Gal(b1-4)[Fuc(a1-3)]GlcNAc(b1-2)Man(a1-6)]Man(b1-4)GlcNAc(b1-4)GlcNAc. Summed up: as §1
Assay [23] concerns the target Fuc(a1-2)[Gal(a1-3)]Gal(b1-3)GlcNAc(b1-2)Man(a1-3)[Fuc(a1-2)[Gal(a1-3)]Gal(b1-3)GlcNAc(b1-2)Man(a1-6)]Man(b1-4)GlcNAc(b1-4)[Fuc(a1-6)]GlcNAc. Summed up:
as §1

The target of assay [24] is Fuc(a1-2)[Gal(a1-3)]Gal(b1-3)GlcNAc(b1-6)GalNAc. Summed up: as §1
In assay [25] the target is Fuc(a1-2)[Gal(a1-3)]Gal(b1-4)GlcNAc(b1-2)Man(a1-3)[Fuc(a1-2)[Gal(a1-3)]Gal(b1-4)GlcNAc(b1-2)Man(a1-6)]Man(b1-4)GlcNAc(b1-4)[Fuc(a1-6)]GlcNAc. The method in brief:
as §1

The target of assay [26] is Fuc(a1-2)[Gal(a1-3)]Gal(b1-4)GlcNAc(b1-3)[Fuc(a1-2)[Gal(a1-3)]Gal(b1-4)GlcNAc(b1-6)]GalNAc. The method in brief: as §1
For assay [27], the target named is Fuc(a1-2)[Gal(a1-3)]Gal(b1-4)GlcNAc(b1-6)GalNAc. Summed up:
as §1

Assay [28] deals with Fuc(a1-2)[GalNAc(a1-3)]Gal(b1-4)GlcNAc(b1-2)Man. The method in brief:
as §1

Assay [29] deals with Fuc(a1-2)[GalNAc(b1-3)]Gal. Summed up:
as §1

The target in assay [30] is Fuc(a1-3)[Gal(b1-4)]Glc6S. Summed up:
as §1

Assay [31] has as its target Fuc(a1-3)[Gal(b1-4)]GlcNAc(b1-2)Man(a1-3)[Fuc(a1-3)[Gal(b1-4)]GlcNAc(b1-2)Man(a1-6)]Man(b1-4)GlcNAc(b1-4)GlcNAc. The method in brief:
as §1

Assay [32] concerns the target Gal(a1-3)Gal(b1-4)[Fuc(a1-3)]GlcNAc. The method in brief:
as §1

For assay [33], the target named is Gal(b1-3)GlcNAc(b1-3)Gal(b1-4)Glc. The method in brief:
as §1

Assay [34] deals with Gal(b1-3)GlcNAc(b1-3)Gal(b1-4)GlcNAc(b1-2)[Gal(b1-3)GlcNAc(b1-3)Gal(b1-4)GlcNAc(b1-6)]Man(a1-6)[Gal(b1-3)GlcNAc(b1-3)Gal(b1-4)GlcNAc(b1-2)Man(a1-3)]Man(b1-4)GlcNAc(b1-4)[Fuc(a1-6)]GlcNAc. Summed up:
as §1

Assay [35] addresses Gal(b1-4)GlcNAc(b1-3)Gal(b1-4)GlcNAc(b1-3)Gal(b1-4)GlcNAc(b1-3)Gal(b1-4)GlcNAc(b1-2)Man(a1-3)[Gal(b1-4)GlcNAc(b1-3)Gal(b1-4)GlcNAc(b1-3)Gal(b1-4)GlcNAc(b1-3)Gal(b1-4)GlcNAc(b1-2)Man(a1-6)]Man(b1-4)GlcNAc(b1-4)[Fuc(a1-6)]GlcNAc. Summed up: as §1
In assay [36] the target is Gal(b1-4)GlcNAc(b1-3)Gal(b1-4)GlcNAc(b1-6)[Gal(b1-3)]GalNAc. Summed up:
as §1

Assay [37] concerns the target Gal3S(b1-3)GalNAc. Summed up:
as §1

Assay [38] deals with GalNAc(a1-3)GalNAc(b1-3)Gal(a1-4)Gal(b1-4)Glc. Summed up:
as §1

In assay [39] the target is GalNAc(b1-3)GalNAc. The method in brief: as §1
Assay [40] deals with GlcNAc(a1-4)Gal(b1-3)GlcNAc. Summed up:
as §1

For assay [41], the target named is GlcNAc(a1-4)Gal(b1-4)GlcNAc(b1-3)Gal(b1-4)GlcNAc(b1-3)Gal(b1-4)GlcNAc. The method in brief: as §1
Assay [42] addresses GlcNAc(b1-2)Gal(b1-3)GalNAc. Summed up:
as §1

Assay [43] addresses GlcNAc(b1-2)Man(a1-3)[GlcNAc(b1-2)Man(a1-6)]Man(b1-4)GlcNAc(b1-4)[Fuc(a1-6)]GlcNAc. The method in brief:
as §1

Assay [44] deals with GlcNAc(b1-3)Gal(b1-4)GlcNAc(b1-3)Gal(b1-4)GlcNAc(b1-2)Man(a1-3)[GlcNAc(b1-3)Gal(b1-4)GlcNAc(b1-3)Gal(b1-4)GlcNAc(b1-2)Man(a1-6)]Man(b1-4)GlcNAc(b1-4)[Fuc(a1-6)]GlcNAc. The method in brief: as §1
Assay [45] concerns the target GlcNAc(b1-3)Gal(b1-4)GlcNAc(b1-3)Gal(b1-4)GlcNAc(b1-2)[GlcNAc(b1-3)Gal(b1-4)GlcNAc(b1-3)Gal(b1-4)GlcNAc(b1-6)]Man(a1-6)[GlcNAc(b1-3)Gal(b1-4)GlcNAc(b1-3)Gal(b1-4)GlcNAc(b1-2)Man(a1-3)]Man(b1-4)GlcNAc(b1-4)[Fuc(a1-6)]GlcNAc. Summed up: as §1
In assay [46] the target is GlcNAc(b1-3)Gal(b1-4)GlcNAc(b1-3)Gal(b1-4)GlcNAc(b1-3)Gal(b1-4)GlcNAc(b1-2)Man(a1-3)[GlcNAc(b1-3)Gal(b1-4)GlcNAc(b1-3)Gal(b1-4)GlcNAc(b1-3)Gal(b1-4)GlcNAc(b1-2)Man(a1-6)]Man(b1-4)GlcNAc(b1-4)GlcNAc. The method in brief:
as §1

In assay [47] the target is GlcNAc(b1-3)Gal(b1-4)GlcNAc(b1-3)Gal(b1-4)GlcNAc(b1-3)Gal(b1-4)GlcNAc(b1-2)Man(a1-3)[GlcNAc(b1-3)Gal(b1-4)GlcNAc(b1-3)Gal(b1-4)GlcNAc(b1-3)Gal(b1-4)GlcNAc(b1-2)Man(a1-6)]Man(b1-4)GlcNAc(b1-4)[Fuc(a1-6)]GlcNAc. The method in brief: as §1
Assay [48] addresses GlcNAc(b1-3)Gal(b1-4)GlcNAc(b1-3)Gal(b1-4)GlcNAc(b1-3)Gal(b1-4)GlcNAc(b1-2)[GlcNAc(b1-3)Gal(b1-4)GlcNAc(b1-3)Gal(b1-4)GlcNAc(b1-3)Gal(b1-4)GlcNAc(b1-6)]Man(a1-6)[GlcNAc(b1-3)Gal(b1-4)GlcNAc(b1-3)Gal(b1-4)GlcNAc(b1-3)Gal(b1-4)GlcNAc(b1-2)Man(a1-3)]Man(b1-4)GlcNAc(b1-4)[Fuc(a1-6)]GlcNAc. The method in brief: as §1

B1: Gal 8 (Homo sapiens), O00214_1 (protein)
chain: MMLSLNNLQNIIYNPVIPFVGTIPDQLDPGTLIVIRGHVPSDADRFQVDLQNGSSMKPRADVAFHFNPRFKRAGCIVCNTLINEKWGREEITYDTPFKREKSFEIVIMVLKDKFQVAVNGKHTLLYGHRIGPEKIDTLGIYGKVNIHSIGFSFSSDLQSTQASSLELTEISRENVPKSGTPQLRLPFAARLNTPMGPGRTVVVKGEVNANAKSFNVDLLAGKSKDIALHLNPRLNIKAFVRNSFLQESWGEEERNITSFPFSPGMYFEMIIYCDVREFKVAVNGVHSLEYKHRFKELSSIDTLEINGDIHLLEVRSW
Turning to B1, the “glycan array binding signal (z-score)” value in [1] was -0.234; in assay [2], -0.219; in [3] it was -0.227; in assay [4], -0.585; in [5] it was 2.31; in assay [6], -0.195. Moreover, the “glycan array binding signal (z-score)” value in [7] was -0.16; in assay [8], 2.19; in [9], -0.189; in assay [10] it was -0.225; in assay [11], -0.244; in assay [12], -0.243. Besides, the “glycan array binding signal (z-score)” value is -0.235 in assay [13]; -0.201 in assay [14]; -0.254 in assay [15]; 0.35 in [16]; -0.233 in assay [17]; -0.219 in [18].

B2: Jacalin (Artocarpus integrifolia) (protein)
chain: MAYSSLLSLSVLALLFSISSADTRKWFLANGINQNPIGIIEAAVGVSEDLLNLNGMEAKNDEQSGISQTVIVGPWGAKVSTSSNGKAFDDGAFTGIREINLSYNKETAIGDFQVVYDLNGSPYVGQNHKSFITGFTPVKISLDFPSEYIMEVSGYTGNVSGYVVVRSLTFKTNKKTYGPYGVTSGTPFNLPIENGLIVGFKGSIGYWLDYFSMYLSL
Take B2: the “glycan array binding signal (z-score)” value was 0.218 in [19]; -0.249 in assay [20]; 0.829 in assay [21]; -0.131 in assay [22]; -0.249 in assay [23]; -0.265 in assay [24]. Also, the “glycan array binding signal (z-score)” value is -0.211 in [25]; -0.332 in assay [26]; -0.217 in assay [27]; -0.29 in assay [28]; 0.341 in assay [29]; -0.23 in [30]. In addition, the “glycan array binding signal (z-score)” value is -0.259 in [31]; -0.268 in [32]; -0.279 in assay [33]; -0.084 in assay [34]; 0.12 in [35]; 0.001 in assay [36]. The “glycan array binding signal (z-score)” value in assay [37] was 1.89; in assay [38] it was -0.256; in assay [39] it was 3.34; in [40] it was 0.435; in [41], 2.63; in assay [42] it was 2.21. In addition, the “glycan array binding signal (z-score)” value worked out at 0.257 in assay [43]; 2.52 in [44]; 2.41 in assay [45]; 3.65 in assay [46]; 3.32 in [47]; 4.09 in [48].
